Experimental data: PubChem BioAssay AID485360 (National Center for Advancing Translational Sciences (NCATS), 2010)
“And” between values parts separate entries of the source, which are not always exact repeats. Identical values can stand only once. Among all 230,000 compounds or so, about 1,500 (0.65%) were called active. Inconclusive results (about 3%) are left out. Calls follow the shape of the dose curve; as a rule, active = well fitted inhibition curve with a large enough effect; inconclusive = small, poorly fitted or top-dose-only effect; inactive = no such curve, though single readings can be large or run the other way. Many of the other results were omitted from the sample, so actives are more common in it than they were. The source holds several records for some structures; these can differ, active in one and inactive in another.

The compounds below were run against Lethal(3)malignant brain tumor-like protein 1 (Homo sapiens) (UniProt Q9Y468) (assay: qHTS Assay for the Inhibitors of L3MBTL1). Settings: AlphaScreen L3MBTL1–H3K9me1 peptide binding; series mostly up to 57.1 µM; activity, negative = inhibition: at the top concentration.
In short: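 L3MBTL1 (50 nM) pre-complexed 30 min with biotinylated H3(1-15)K9me1 peptide (75 nM), then compounds added for 30 min at room temperature; AlphaScreen streptavidin donor/nickel chelate acceptor beads (10 ug/mL final) read after 30 min dark incubation.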
% is scaled to controls: 0 for no effect and ±100 for the full control effect; potency is read from the fitted curve at half-maximal effect.
Also: nearly all actives have a fitted effect of over 60% in size.

Chain of Lethal(3)malignant brain tumor-like protein 1 (Homo sapiens) (Q9Y468 whole entry, looked up): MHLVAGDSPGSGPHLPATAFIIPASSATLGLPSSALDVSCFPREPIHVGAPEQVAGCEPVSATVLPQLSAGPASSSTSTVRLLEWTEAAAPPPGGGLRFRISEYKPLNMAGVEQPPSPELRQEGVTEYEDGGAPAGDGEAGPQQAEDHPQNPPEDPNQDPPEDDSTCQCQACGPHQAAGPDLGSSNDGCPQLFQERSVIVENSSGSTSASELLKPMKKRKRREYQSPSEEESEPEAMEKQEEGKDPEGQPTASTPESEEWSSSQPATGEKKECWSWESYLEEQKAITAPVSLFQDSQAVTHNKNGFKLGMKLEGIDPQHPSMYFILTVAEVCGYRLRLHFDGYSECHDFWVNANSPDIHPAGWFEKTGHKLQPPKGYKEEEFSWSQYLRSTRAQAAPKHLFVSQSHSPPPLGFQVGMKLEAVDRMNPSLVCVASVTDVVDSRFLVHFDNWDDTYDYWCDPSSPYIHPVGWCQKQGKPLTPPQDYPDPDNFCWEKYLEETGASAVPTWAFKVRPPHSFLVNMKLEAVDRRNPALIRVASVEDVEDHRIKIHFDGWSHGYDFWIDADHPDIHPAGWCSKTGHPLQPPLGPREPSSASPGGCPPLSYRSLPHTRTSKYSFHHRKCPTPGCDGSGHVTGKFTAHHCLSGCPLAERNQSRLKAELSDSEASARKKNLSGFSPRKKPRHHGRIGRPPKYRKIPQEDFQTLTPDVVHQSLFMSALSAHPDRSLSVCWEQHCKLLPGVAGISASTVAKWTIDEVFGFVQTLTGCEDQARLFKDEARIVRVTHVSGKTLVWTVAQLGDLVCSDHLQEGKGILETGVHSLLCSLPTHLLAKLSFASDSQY

Row | SMILES | activity, negative = inhibition | Potency
1 | Cc1cc(C(=O)COc2ccccc2Cl)c(C)n1C1CC1 | -9.04% (inactive) | –
2 | Cn1c2ccccc2c(=O)c2c(=O)n(Cc3ccco3)c(COc3ccccc3)nc21 | – | 12.6 µM (active)
3 | O=C(NCc1ccccn1)c1ccc2nc(-c3ccco3)c(-c3ccco3)nc2c1 | – | 3.55 µM (active)
4 | CC(C#N)(NC(=O)CN1CCN(S(=O)(=O)c2cc(C(F)(F)F)ccc2Cl)CC1)C1CC1 (stereo not drawn) | 12.2% (inactive) | –
5 | CC1(c2ccccc2)NC(=O)N(CC(=O)N2CC(=O)Nc3ccccc32)C1=O (stereo not drawn) | -2.19% (inactive) | –
6 | O=C(NCC#CCSc1nnc(-c2cccc3ccccc23)o1)c1cccs1 | – | inactive and 10 µM (active)
7 | Cc1c(NS(=O)(=O)c2ccc(NC3CCCC3)c([N+](=O)[O-])c2)c(=O)n(-c2ccccc2)n1C | -7.18% (inactive) | –
8 | COc1ccc(-c2noc(CCC(=O)N3CCN(c4cccc(C)c4)CC3)n2)cc1 | -5.84% (inactive) | –
9 | Cc1ccccc1NC(=O)CN1C(=O)N/C(=C\c2cccn2-c2cccc(C(=O)O)c2)C1=O | – | 3.55 µM (active)
10 | O=c1[nH]c(N2CCOCC2)nc2ccccc12 | 6.39% (inactive) | –
11 | CCN(CC(=O)Nc1ccccc1C(F)(F)F)C(=O)C1CCN(C(=O)Nc2ccccc2)CC1 | -3.3% (inactive) | –
12 | COc1ccccc1C(CNC(=O)c1cccc(S(=O)(=O)Nc2ccc(F)cc2)c1)N(C)C (stereo not drawn) | -4.55% (inactive) | –
13 | CC[C@]12c3[nH]c4ccc(OC)cc4c3CCN1C(=O)C(CC(=O)NCCN1CCOCC1)C[C@@H]2C(=O)N1CCN(C(=O)C2CC2)CC1 (stereo partly drawn) | -0.659% (inactive) | –
14 | N#CCN(C(=O)COC(=O)C1CC2CCCC(C1)C2=O)c1ccccc1 (stereo not drawn) | 28.5% (inactive) | –
15 | O=[N+]([O-])c1ccc2c(c1)Nc1nc3ccccc3nc1N2 | -4.65% (inactive) | –
16 | CCOC(=O)C(Cc1ccc(N)cc1)N1C(=O)c2ccccc2C1=O (stereo not drawn) | -2.19% (inactive) | –
17 | C=C1c2c(Cl)ccc(O)c2C(O)=C2C(=O)[C@]3(O)C(O)=C(C(N)=O)C(=O)[C@@H](N(C)C)[C@@H]3[C@@H](O)C12 (stereo partly drawn) | – | 0.447 µM (active)
18 | COc1ccc(NC(=O)Nc2ccc3nsnc3c2)cc1 | -1.89% (inactive) | –
19 | Oc1ccc(N=Cc2sc3ccccc3c2Cl)cc1 | – | 31.6 µM (active)
20 | CN(C)C(=O)CCc1ccc2c3c([nH]c2c1)[C@]1(C)[C@@H](C(=O)N2CCCCC2)C[C@H](CC(=O)NCCC2=CCCCC2)C(=O)N1CC3 | -2.71% (inactive) | –
21 | Cc1cc([N+](=O)[O-])ccc1NC(=O)c1ccc(NC(=O)C(C)C)cc1 | -0.242% [at 11.4 µM] (inactive) | –

Row | SMILES | activity, negative = inhibition | Potency
22 | Cc1nc2ccccc2nc1N/N=C/c1ccc(O)cc1O | – | 14.1 µM (active)
23 | Cc1c(NC(=O)/C=C/C(=O)O)cccc1[N+](=O)[O-] | 4.64% (inactive) | –
24 | COc1ccc(Cc2nnc(N/N=C/c3ccccc3O)[nH]c2=O)cc1OC | – | 8.91 µM (active)
25 | O=c1ccc2c(-c3ccccc3S(=O)(=O)O)c3ccc(O)c(O)c3oc-2c1O | – | 0.251 µM (active)
26 | CCN(CC)C(CNC(=O)CSc1nnnn1-c1cccc(F)c1)c1ccco1 (stereo not drawn) | -4.2% (inactive) | –
27 | O=C(COC(=O)c1ccc(O)cc1)Nc1nccs1 | -4.2% (inactive) | –
28 | CC(=O)C[C@H](O)CC(=O)[C@@H]1OC(=O)[C@@H](C)C/C=C\Cc2ccccc21 | -5.59% (inactive) | –
29 | CCCc1nc2c(c(=O)c3ccccc3n2C)c(=O)n1-c1cc(C)cc(C)c1 | 1.93% (inactive) | –
30 | CCOC(=O)c1sc2nc(CSc3ccccc3)[nH]c(=O)c2c1C | 6.68% (inactive) | –
31 | Cc1csc(SCC(=O)N(c2ccccc2)C(C)C)n1 | 5.12% (inactive) | –
32 | CC(C)(C)c1ccc(NC(=O)NCc2ccco2)cc1 | -6.62% (inactive) | –
33 | Cc1ccc(N=C2NC(=O)/C(=C/C=C/c3ccco3)S2)cc1C | – | 22.4 µM (active)
34 | CC(=O)Nc1ccc(C(=O)Nc2cccc(S(=O)(=O)NC3=NCCC3)c2)cc1 | 3.67% (inactive) | –
35 | Oc1c(C(c2ccccn2)N2CCOCC2)ccc2cccnc12 (stereo not drawn) | – | 8.91 µM (active)
36 | CC(C)(C)OC(=O)NCCCCCNC(=O)c1nc[nH]c1C(=O)NCc1ccccc1 | -12.7% (inactive) | –
37 | O=C1CCCC(O)=C1N=Nc1ccc(S(=O)(=O)N2CCOCC2)cc1 | -5.64% (inactive) | –
38 | O=C1N/C(=C/c2cccs2)C(=O)N1Cc1ccc(F)cc1 | 7.41% (inactive) | –
39 | CCC(CO)Oc1cc(NC(=O)c2cccc3ccccc23)c2ncn(C(C)C)c2c1 (stereo not drawn) | -4.07% (inactive) | –
40 | Cc1ccc2c(c1)C1CN(C)CCC1N2S(=O)(=O)c1cccc(F)c1 (stereo not drawn) | -0.876% (inactive) | –
41 | O=C(CC1N=C2c3ccccc3N=C(SCc3ccccc3Cl)N2C1=O)NCc1ccco1 (stereo not drawn) | -7.4% (inactive) | –
42 | CC(=O)c1c(C)n(-c2ccc(C)cc2)c2ccc(O)cc12 | 0.558% (inactive) | –

Row | SMILES | activity, negative = inhibition | Potency
43 | Cc1nn(Cc2ccccc2)c(C)c1C(=O)N1CCN(CC(=O)Nc2ccccc2Cl)CC1 | 4.62% (inactive) | –
44 | O=C(CSc1nc2ccccc2c(=O)n1-c1ccccc1F)N1CCOCC1 | 2.61% (inactive) | –
45 | Cc1cc(C(=O)N/N=C/c2cc([N+](=O)[O-])cc(C)c2O)n[nH]1 | – | 22.4 µM (active)
46 | CC(=O)N(O)CCCCCNC(=O)CCC(=O)N(O)CCCCCNC(=O)CCC(=O)N(O)CCCCCNC(=O)CCC(=O)O | 19.9% (inactive) | –
47 | Cc1occc1C(=O)Nc1cccc(S(=O)(=O)N2CCOCC2)c1 | -5.85% (inactive) | –
48 | CCc1nnc(NC(=O)Cc2cccs2)s1 | 1.52% (inactive) | –
49 | Cc1ccnc(SCC(=O)Nc2cccc(S(=O)(=O)N3CCOCC3)c2)n1 | -1.74% (inactive) | –
50 | COc1ccccc1-c1sc2ccccc2c1C#CC1(O)CCCCC1 | 5.53% (inactive) | –
51 | CCOC(=O)c1cn[nH]c1NC(=S)Nc1ccccc1 | 34.9% (inactive) | –
52 | C[C@H](NC(=O)c1nc[nH]c1C(=O)NCC(=O)OC(C)(C)C)c1ccccc1 | 39.2% (inactive) | –
53 | O=C1CSc2ccc(C(=O)NCc3ccccn3)cc2N1 | -0.864% (inactive) | –
54 | Cc1cc(=O)[nH]c(Nc2cccc(Br)c2)n1 | 2.09% (inactive) | –
55 | CC(OC(=O)c1ccc(S(=O)(=O)N2CCOCC2)cc1)c1ccccc1 (stereo not drawn) | 11.6% (inactive) | –
56 | COc1ccc(/C=N/Nc2nc3ccccc3c(=O)[nH]2)cc1 | 4.78% (inactive) | –
57 | FC(F)(F)c1nc2ccccc2nc1N/N=C/c1ccc(Cl)cc1 | -3.16% (inactive) | –
58 | Cc1ccc(NC(=O)C(c2ccccc2)N2CCN(C(=O)c3ccco3)CC2)cc1 (stereo not drawn) | -8.06% (inactive) | –
59 | Cc1ccc(S(=O)(=O)NCCC(=O)OCC(=O)N(C)c2ccccc2)cc1 | 4.31% (inactive) | –
60 | Cc1ccc(/C([O-])=C(/C(=S)NCc2ccco2)[n+]2ccccc2)cc1[N+](=O)[O-] | – | 10 µM (active)
61 | O=C(NCCC1CCCCN1S(=O)(=O)c1ccccc1)C(=O)NCC1CCCO1 (stereo not drawn) | 2.06% (inactive) | –
62 | Cc1ccc(OCC(=O)NC(C)c2ccccc2)cc1C (stereo not drawn) | 10.7% (inactive) | –
63 | COC(=O)c1ccc2ccccc2c1OC1OC(CO)C(O)C(O)C1NC(C)=O (stereo not drawn) | 4.66% (inactive) | –
